“And” between values parts separate entries of the source, which are not always exact repeats. Equal values may be shown once. The campaign covered roughly 16,000 compounds. About 120 (0.75%) were called active. Another 4% or so got no clear call; they are omitted. Only a selection was taken, and actives are over-represented in it overall. Where a structure was tested more than once in an assay, its records may differ in their call. Unmarked numbers belong to inactive results. Calls come from the whole dose curve; as a rule, active = well fitted inhibition curve with a large enough effect; inconclusive = small, poorly fitted or top-dose-only effect; inactive = no such curve, though single readings can be large or run the other way.
Potency is the fitted concentration of half-maximal effect.

Sequence of Rap guanine nucleotide exchange factor 3 (Homo sapiens) (O95398 whole entry, looked up): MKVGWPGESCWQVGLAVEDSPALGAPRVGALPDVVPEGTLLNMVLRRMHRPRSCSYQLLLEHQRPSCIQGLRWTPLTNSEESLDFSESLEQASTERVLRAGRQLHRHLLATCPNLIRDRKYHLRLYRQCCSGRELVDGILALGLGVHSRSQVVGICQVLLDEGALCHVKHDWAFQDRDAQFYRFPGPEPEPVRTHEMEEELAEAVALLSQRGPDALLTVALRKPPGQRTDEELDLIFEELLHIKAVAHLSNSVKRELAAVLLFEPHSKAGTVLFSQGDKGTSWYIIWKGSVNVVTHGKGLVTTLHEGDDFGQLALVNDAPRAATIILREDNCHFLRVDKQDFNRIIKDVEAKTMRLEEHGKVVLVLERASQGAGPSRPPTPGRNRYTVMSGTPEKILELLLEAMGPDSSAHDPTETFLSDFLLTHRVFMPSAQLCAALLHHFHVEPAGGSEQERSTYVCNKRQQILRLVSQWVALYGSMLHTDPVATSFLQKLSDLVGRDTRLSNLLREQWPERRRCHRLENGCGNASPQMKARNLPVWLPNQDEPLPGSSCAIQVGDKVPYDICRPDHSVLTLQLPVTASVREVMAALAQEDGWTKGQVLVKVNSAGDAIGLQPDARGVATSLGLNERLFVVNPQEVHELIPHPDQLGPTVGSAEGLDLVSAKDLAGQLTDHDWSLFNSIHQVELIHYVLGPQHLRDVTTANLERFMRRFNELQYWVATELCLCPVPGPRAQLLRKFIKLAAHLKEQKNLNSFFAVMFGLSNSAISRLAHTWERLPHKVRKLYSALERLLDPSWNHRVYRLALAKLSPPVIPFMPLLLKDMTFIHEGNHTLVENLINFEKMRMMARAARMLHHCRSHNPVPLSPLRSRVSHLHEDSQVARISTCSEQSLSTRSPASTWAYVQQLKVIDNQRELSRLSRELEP

This test addresses Rap guanine nucleotide exchange factor 3 (Homo sapiens) (UniProt O95398). Description: Validation qHTS for antagonist of cAMP-regulated guanine nucleotide exchange factor 3 (EPAC1).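 For activity change, negative = inhibition: plate controls were DMSO for no effect and ATA control for full effect.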 Note: nearly all actives have a fitted effect of over 75% in size. Conditions: EPAC1 Rap1B-BODIPY-GDP exchange, fluorescence; series mostly up to 150 µM; activity change, negative = inhibition: at the top concentration. A digest of the protocol: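 Nucleotide exchange followed as fluorescence loss when BODIPY-GDP leaves Rap1B (480 nm excitation, 540 nm emission), read at 5 min intervals over 30 min. Reaction: 100 nM EPAC1, 250 nM RAP1B-BODIPY-GDP, 50 uM GDP; ATA and DMSO define normalization.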
In general terms: In qHTS, concentration-response curves come from the screen itself.
`CO[C@H]1C=CO[C@@]2(C)Oc3c(C)c(O)c4c(O)c(cc(O)c4c3C2=O)NC(=O)/C(C)=C\C=C/[C@H](C)[C@H](O)[C@@H](C)[C@@H](O)[C@@H](C)[C@H](OC(C)=O)[C@@H]1C`: the “activity change, negative = inhibition” value is -10.9%.
On to `O=C(c1cnsn1)N1CCOc2ccc(CN3CCOCC3)cc2C1`, for which the “activity change, negative = inhibition” value was 8.76%.
Still for that read-out and setting: in the case of `COc1cc(/C=C/C(=O)c2cccs2)cc(OC)c1OC` it was -2.5%; in that of `CCCCCCCCCCCCN1[C@@H](CC(=O)OC)c2cc(C(F)(F)F)ccc2S1(=O)=O`, -0.938%.
With `CC(C)=CCCC1(C)C=Cc2c(O)c3c(c(CC=C(C)C)c2O1)OC12C(=CCCC1C(C)(C)O[C@@]2(C/C=C(\C)C(=O)O)C(=O)O)C3=O` (some centres undefined), the Potency is 89.1 µM (active).
Take `Cc1nc(NCc2cccc3c2OCO3)sc1-c1ccn(CC2CCCN(C)C2)n1` (centres undefined): the “activity change, negative = inhibition” value is 11.6%.
The same measure, in the same setting: under `CCC1CN(CC(=O)NC(C)c2c(C)nn(C)c2C)Cc2cc(OC)ccc2O1` (centres undefined) stands 5.2%.
Regarding `COc1cccc(Nc2ncc3nc(-c4ccccc4)c(=O)n(Cc4cccs4)c3n2)c1`, the “activity change, negative = inhibition” value is 18.4%.
As to `CCCCC(CC)COC(=O)CC(C(=O)OCC(CC)CCCC)S(=O)(=O)O` (centres undefined), the Potency was 56.2 µM (active) and 25.1 µM (active).
Take `Nc1ncnc2c1nc(Br)n2C1OC(CO)C(O)C1O` (centres undefined): the “activity change, negative = inhibition” value was 8.26%.
The same measure, in the same setting: in the case of `COc1ccc(C(=O)C[n+]2ccccc2Cl)cc1` it was 7.36%; in that of `O=C(O)/C=C/c1ccc2c(c1)S(=O)(=O)N(C1CCCC1)[C@H]2CC(=O)O`, -10.5%.
With `CC(Oc1ccccc1)C(=O)NCC1Cc2cc(F)cc(-c3ccccn3)c2O1` (centres undefined), the “activity change, negative = inhibition” value is 0.154%.
On to `O.O.O.O.O.O.O.O=S(=O)([O-])[O-].[Co+2]`, for which the Potency is 100 µM (active).
Turning to `COc1cc(C(=O)NS(=O)(=O)c2ccccc2C)ccc1Cc1cn(C)c2ccc(NC(=O)OC3CCCC3)cc12`, the Potency is 89.1 µM (active).
On the same count and under the same terms, under `CC(C)c1c(C(=O)NCC(C)(C)N2CCOCC2)cnn1-c1nccc(-c2ccccc2F)n1` stands “inactive”.
Regarding `COCC(=O)Nc1cc(C(=O)N2CCCC(C(N)=O)C2)cc2nc(-c3ccccc3)n(C)c12` (centres undefined), the “activity change, negative = inhibition” value is 7.12%.
As to `Nc1ncnc2c1nc(Cl)n2C1OC(CO)C(O)C1O` (centres undefined), the “activity change, negative = inhibition” value was 19.2%.
Consider `CCCCCCCCCCCC[n+]1ccc(C)c2ccccc21`, for which the “activity change, negative = inhibition” value is -26.9%.
The same measure, in the same setting: under `COc1cc(C)c(CN2C[C@H](Sc3ccccn3)C[C@H]2C(=O)N(C)C)cc1C` stands -9.09%.
For `C[N+](C)(CCCCCC[N+](C)(C)CCCN1C(=O)c2ccccc2C1=O)CCCN1C(=O)c2ccccc2C1=O`, the Potency result is “inactive”.
Take `CC(O)c1nc2ccccc2[nH]1` (centres undefined): the “activity change, negative = inhibition” value was 5.07%.
On the same count and under the same terms, under `COc1ccc(CNc2ncnc3ccc(-c4ccc(N(C)C)cc4)cc23)c(OC)c1` stands -8.56%.
For `COc1cc(=O)n2c(c1C(=O)N(C)Cc1nonc1C)CCN(Cc1ccc(F)cc1)CC2`, the “activity change, negative = inhibition” value is -0.441%.
Take `COc1cc2c(cc1OC)C1C(=O)c3ccc4c(c3OC1CO2)C=CC(C)(C)O4` (centres undefined): the “activity change, negative = inhibition” value was -27.3%.
As for `Cc1noc(C)c1-c1cc(N(C)C)ncn1`, the “activity change, negative = inhibition” value is 17.9%.
On the same count and under the same terms, under `Cc1cc(C(=O)NCc2nc(-c3ccccc3NC(=O)C3CCCO3)oc2C)nc(C)n1` (centres undefined) stands 3.75%; under `Nc1nc2c(nc(Br)n2[C@@H]2O[C@H]3COP(=O)(O)O[C@H]3[C@@H]2O)c(=O)[nH]1`, -21.7%.
As for `O=C(NCc1cccnc1)[C@@H]1CC=C[C@@H]2CCN(Cc3ccc(Cl)c(Cl)c3)C(=O)[C@@H]21`, the Potency result is “inactive”.
Turning to `O=C(c1csnn1)N1CCC[C@@]2(CCN(c3ncccn3)C2)C1`, the “activity change, negative = inhibition” value is 16.4%.
In the case of `O=C(c1cccc(F)c1)N1CCC2(CCCN(c3ccncc3)C2)CC1`, the “activity change, negative = inhibition” value was 6.3%.
On to `O=S(=O)(NCc1ccccc1)[C@@H]1CC2C=CC1C2` (some centres undefined), for which the “activity change, negative = inhibition” value is 0.734%.
Turning to `COc1cc(-c2ccc(N=Nc3ccc4c(S(=O)(=O)O)cc(S(=O)(=O)O)c(N)c4c3O)c(OC)c2)ccc1N=Nc1ccc2c(S(=O)(=O)O)cc(S(=O)(=O)O)c(N)c2c1O`, the Potency is 31.6 µM (active) and the activity change, negative = inhibition was 12.3% [at 27.4 µM].
As for `Cc1c(S(=O)(=O)O)oc2c1C(=O)C(=O)c1c-2ccc2c1CCCC2(C)C`, the Potency was 100 µM (active).
Take `O=C(OC[C@H]1O[C@@H](OC(=O)c2cc(O)c(O)c(OC(=O)c3cc(O)c(O)c(O)c3)c2)[C@H](OC(=O)c2cc(O)c(O)c(OC(=O)c3cc(O)c(O)c(O)c3)c2)[C@@H](OC(=O)c2cc(O)c(O)c(OC(=O)c3cc(O)c(O)c(O)c3)c2)[C@@H]1OC(=O)c1cc(O)c(O)c(OC(=O)c2cc(O)c(O)c(O)c2)c1)c1cc(O)c(O)c(OC(=O)c2cc(O)c(O)c(O)c2)c1`: the Potency is 11.2 µM (active).
For the compound `COc1c2ccccc2nc2occc12`, the “activity change, negative = inhibition” value is 7.29%.
On the same count and under the same terms, under `CCCCCCCC/C=C\C/C=C\C/C=C\CCCC(=O)O` stands 9.96% [at 15.3 µM].
On to `COc1ccc(C(=O)N2CCC3(CC2)CN(c2ccccc2)C3)cc1`, for which the “activity change, negative = inhibition” value is -2.38%.

These data come from PubChem BioAssay AID1645882 (National Center for Advancing Translational Sciences (NCATS), 2021).
